High-throughput results as filed in PubChem BioAssay.
LASV entry inh: Lassa virus entry inhibition; Lassa virus pseudotype entry inhibition, cell reporter; Potency, µM (highest dose often 37.9 µM), for inactives: at the top dose activity change, negative = inhibition, usual class: inhibitors; 300,000 compounds, 1.2% hits; calls by dose curve; tested in HEK293 cells; note: nearly all actives have a fitted effect of over 50% in size
Vaccinia Venus: vaccinia inhibition (Venus reporter). Potency, µM (titrated, usually from 36.5 µM), for inactives: at the highest dose activity change, negative = inhibition, actives largely listed as inhibitors. 330,000 compounds, 0.46% hits. Vaccinia virus Venus reporter expression, fluorescence; calls by dose curve; tested in A549 cells; note: nearly all actives have a fitted effect of over 30% in size
Vaccinia mCherry: vaccinia inhibition (mCherry reporter). Vaccinia virus mCherry reporter infection, fluorescence. 310,000 compounds, 0.63% hits. Potency, µM (doses to about 36.5 µM), without a hit: at the top dose activity change, negative = inhibition, actives largely listed as inhibitors. AID 720579; calls by dose curve; tested in A549 cells; note: nearly all actives have a fitted effect of over 35% in size
HCV inhibitor: HCV inhibition | Huh7.5.1 HCVcc-Cre infection, luciferase reporter, 44 h | Potency, µM (series often up to 41.8 µM), for the others: top-dose activity change, negative = inhibition, usual class: inhibitors | 340,000 compounds, 3.4% hits | AID 651820; active = well fitted inhibition curve with a large enough effect; inconclusive = small, poorly fitted or top-dose-only effect, or another doubt; inactive = no such curve, though single readings can be large or run the other way
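Seed cells (1,000/well) for 4 h; treat with compound and infect with HCVcc-Cre, moi about 0.5. Incubate 44 h, then detect luciferase activity.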
MARV entry inh: Marburg virus entry inhibition; Marburg virus pseudotyped entry inhibition, cell reporter; Potency, µM (highest dose often 37.8 µM), without a hit: at the top dose activity change, negative = inhibition, usual class: inhibitors; 300,000 compounds, 1.8% hits; calls by dose curve; tested in HEK293 cells
FMDV inh: blocks foot and mouth disease virus | FMDV antiviral cell-based qHTS | Potency, µM (highest dose often 57.9 µM), without a hit: at the highest dose activity change, negative = inhibition, usual class: inhibitors | 410,000 compounds, 1.2% hits; calls by dose curve; tested in HEK293T cells; note: read-out not given here; nearly all actives have a fitted effect of over 45% in size
An asterisk follows results filed as active; i = inactive; ? = inconclusive; nt = no result shown; + = active, no number; ! = a repeat was not active; [ ] = remark or other dose. Sampled rows, rich in hits. Any-hit rate of the full collection: about 5.3%. % is set by controls: 0 for no effect and ±100 for the full control effect; potency is the fitted concentration of half-maximal effect.

SMILES	LASV entry inh	Vaccinia Venus	Vaccinia mCherry	HCV inhibitor	MARV entry inh	FMDV inh
Cc1ccc(S(=O)(=O)NCC(=O)NCc2ccncc2)cc1	-5%	-11%	nt	2%	15%	0%
CNS(=O)(=O)c1cccc(C(=O)OCC(=O)c2cc(C)n(-c3ccc4c(c3)OCO4)c2C)c1	-3%	-23%	nt	-24%	-2%	12%
Cc1ccccc1NC(=O)c1ccc(CN2CCc3ccccc3C2)cc1	-7%	?	nt	?	-10%	?
O=C(NNc1c(F)c(F)cc(F)c1F)c1ccco1	nt	nt	nt	-4%	nt	-15%
C[n+]1c2n(c3ccccc31)N=C(c1ccccc1)CS2	?	-19%	-6%	-17%	?	?
C=CCN1c2ccccc2[C@]23CCC(=O)N(CCCOC(C)C)C2=NC(C(=O)OC)=C(C(=O)OC)[C@H]13	nt	nt	nt	nt	-10%[14.2 µM]	nt
COc1ccc2o/c(=N\O)c(C(=O)Nc3ccc(C)cc3)cc2c1	nt	?	-17%	10µM*	nt	20%
CC(=O)n1cc(N(C(=O)CCl)c2ccc([N+](=O)[O-])cc2)c2ccccc21	?	-21%	-28%	7.1µM*	?	10µM*
COC(=O)c1ccc(S(=O)(=O)NCCSc2nnc3c4ccccc4n(C)c3n2)cc1	1%	nt	nt	10µM*	?	-2%
COc1ccc(NC(=O)CCN2C(=O)NC3(CCCC3)C2=O)cc1Cl	nt	nt	nt	0%	nt	-14%
O=C(c1ccc(Cl)cc1)C1CCCN(Cc2ccc(Oc3ncccn3)cc2)C1 (centres undefined)	nt	nt	nt	11µM*	nt	?
CCn1cc(CN2CCCC(C(=O)Nc3cccc(-c4cc5ccccc5[nH]4)c3)C2)c(C)n1 (centres undefined)	?	-28%	-27%	?	?	-14%
COc1ccc(NC(=O)c2cc(-c3cc(Cl)ccc3C)n[nH]2)c(OC)c1	nt	-19%	i	nt	nt	-13%
CC(NC(=O)Cn1ccsc1=N)C12CC3CC(CC(C3)C1)C2 (centres undefined)	?	-11%	i	-16%	10µM*	-28%
CCCCN(CC)CCCNC(=S)Nc1ccc2nc(N3CCN(C)CC3)cc(C)c2c1	?	-9%	-19%	-30%	2.5µM*	-18%
CCCCn1c(N)c(N(CCOC)C(=O)COC(=O)CSc2cc(C)c3ccccc3n2)c(=O)[nH]c1=O	-17%	-7%	-23%	?	9%[46.1 µM]	-19%
O=c1cccccc1NCc1ccccc1	26%	nt	nt	-1%	10%	47%
Cc1nnc(NC(=O)CSc2ccccc2N)s1	nt	nt	nt	-7%	nt	31%
CCCCCCCCCCCCCCCC(=O)OC(CC(=O)O)C[N+](C)(C)C (centres undefined)	?	?	?	8%	22µM*!	-23%
COc1ccc(OC)c(NC(=O)CCOc2cccc(C)c2)c1	?	-16%	-19%	11µM*	?	?
C[C@@H]1O[C@@H](O[C@H]2C[C@@H](O)[C@]3(CO)[C@@H]4C(CC[C@]3(O)C2)[C@@]2(O)CC[C@H](C3COC(=O)C3)[C@@]2(C)C[C@H]4O)[C@H](O)[C@H](O)[C@H]1O (some centres undefined)	nt	1.8µM*	?	?	0.82µM*	?
CC(=O)N1CCc2cc(S(=O)(=O)CCC(=O)N3CCN(c4cccc(C)c4C)CC3)ccc21	-15%[46.1 µM]	-13%	-15%	nt	7%[46.1 µM]	?
S=c1[nH]nc(-c2ccc(Cl)cc2)n1-c1ccc(Cl)cc1	27%	-16%	-13%	0%	10%	-21%
CC1CCc2cc(F)cc3c2N1C(=O)C(C(=O)Nc1cnccn1)C3=O (centres undefined)	nt	-16%	-23%	nt	nt	nt
Cc1cc(/C=C2\SC(=Nc3ccccc3)NC2=O)c(C)n1-c1ccc(S(N)(=O)=O)cc1	?	?	nt	4.5µM*	8.9µM*	?
SMILES	LASV entry inh	Vaccinia Venus	Vaccinia mCherry	HCV inhibitor	MARV entry inh	FMDV inh
COc1ccc(-c2nc3ccccc3[nH]2)cc1	?	-18%	i	-23%	7.3µM*	nt
Cc1ccc(S(=O)(=O)c2nnn3c2nc(NCc2ccccc2Cl)c2sccc23)cc1	-3%[46.1 µM]	?	?	nt	nt	-13%
O=C(Nc1cccc(C(F)(F)F)c1)NC1CCCCC1	4µM*	?	nt	-5%	14%	20%
O=C(O)c1cccc(-c2nc3ccccc3[nH]2)c1	1.4µM*	-16%	-10%	25%	0.35µM*	?
COc1ccc(C(=O)N/N=C/c2ccc(OC)c(COc3c(F)c(F)cc(F)c3F)c2)cc1	-24%[46.1 µM]	-12%	?	2.2µM*	5%[46.1 µM]	?
Cc1cc(C)c(S(=O)(=O)NCCCn2ccnc2)cc1C	?	-12%	-19%	-13%	3.5µM*	88%
CCN(c1ccccc1)S(=O)(=O)c1cccc(C(=O)OCC(=O)c2c(N)n(C)c(=O)n(C)c2=O)c1	nt	nt	nt	?	nt	-28%
Cc1ccc(-c2cc(C(=O)N/N=C/c3c(C)nn(-c4ccccc4)c3C)n[nH]2)s1	8.2µM*	nt	nt	8.9µM*	?	?
Cc1ccc(NC(=O)Cc2cc(C(=O)O)c3ccccc3n2)c(C)c1	15µM*	nt	nt	13µM*	12µM*	?
CCN(CC)c1ncnc2scc(C3COc4ccccc4O3)c12 (centres undefined)	?	-16%	i	11µM*	-26%[46.1 µM]	?
O=C(O)Cn1c(COc2ccc(Cl)cc2)nc2ccccc21	nt	nt	nt	11%	nt	-12%
Cc1cc(-c2nn(-c3ccccc3F)cc2CN2CCCC(CO)C2)c(C)s1 (centres undefined)	?	-17%	?	?	5.6µM*	-5%
CC(=O)c1ccc(N2CCN(S(=O)(=O)c3ccc4[nH]c5c(c4c3)CCCC5)CC2)cc1	?	-19%	-23%	nt	nt	-16%
C[C@@H]1CN([C@@H](C)CO)C(=O)c2cc(Br)cnc2O[C@H]1CN(C)C(=O)CN1CCOCC1	nt	-4%	-5%	nt	nt	-23%
OC(c1ccc2c(c1)CN(Cc1cccc3nccnc13)CCO2)C1CCCCC1 (centres undefined)	nt	-15%	-15%	nt	nt	0%
Cc1cc(C)nc(SC2=CS(=O)(=O)c3ccccc32)n1	?	2µM*	13µM*	-33%	4.5µM*	?
